ChEMBL document CHEMBL3988442, “University of Dundee, Small-Polar-MMV Screening Library” (2021)
The campaign covered roughly 69,000 compounds. About 950 (1.4%) showed an effect of 50% or more. The entries come from a sample that favours strong results as a whole.

test system: Mycobacterium tuberculosis; test: Cornell M. t heat shock assay; format: functional, organism-based; design: dose or concentration left out as unconfirmed; note: in the data most compounds retested in dose-response had high values

SMILES | Percent Effect [%]
O=C(O)C(F)(F)F.O=C(O)C(F)(F)F.c1ccc(CO[C@@H]2CN(Cc3nccs3)[C@@H]3COC[C@@H]32)nc1 | 32.68
CCCNC(=O)c1cc2c(s1)CCN2C(=O)CN(C)C.O=C(O)C(F)(F)F | 1.454
CCC1CN(C(=O)c2cccc(O)c2)CCC(=O)N1Cc1ccccc1 (stereo not drawn) | 3.275
COCCNC(=O)Cn1c(-c2ccc(Cl)cc2)nc(C)c(CCO)c1=O | 50.09
CCCC1CN(CCOc2ccccc2)C(=O)c2cccnc2O1 (stereo not drawn) | -5.894
Cn1cc(CNC2CCc3c(ccc(=O)n3Cc3cccnc3)C2)cn1.O=C(O)C(F)(F)F.O=C(O)C(F)(F)F (stereo not drawn) | 12.8
O=C(CCn1cc(Cl)cn1)N1C[C@@H]2CC[C@H](C1)N(Cc1ccccn1)C2 | 7.885
Cc1cccc2c1OCCCC2NCc1nccn1Cc1ccccc1 (stereo not drawn) | 104.4
COc1cc(CN(CCCN(C)C)Cc2ccccn2)cc2c1OCO2.O=C(O)CC(O)(CC(=O)O)C(=O)O | -27.2
Cc1ccc(CN2CCC3(CCCN(Cc4ccc(F)c(F)c4)C3)C2)o1 (stereo not drawn) | 10.97
O=C(CC1CC1)N1CCC2(COCc3cnc(N4CCOCC4)nc32)C1 (stereo not drawn) | 6.453
COc1ccccc1CN1C[C@@H]2COC[C@]2(COCc2ccncc2)C1.O=C(O)C(F)(F)F.O=C(O)C(F)(F)F | -12.91
CCOCc1cnc2n1CCN(C(=O)c1ccoc1C)C2C (stereo not drawn) | 26.88
c1cnn(CCNCc2csc(-c3ccc4c(c3)OCO4)n2)c1 | 65.17
Cc1ncc2c(n1)CCCC2NC(=O)c1cnn(Cc2ccccc2)c1 (stereo not drawn) | -15.56
CC(C)(C)n1nc(C(=O)NC2CCN(CC(N)=O)CC2)cc1C1CC1 | 19.52
CN(C)S(=O)(=O)N1CCC[C@]2(C[C@@H](Oc3ncccc3F)CO2)C1.O=C(O)C(F)(F)F | -8.336
O=C(CC1CC1)N1CCc2ncc(CN3CCOCC3)n2CC1.O=C(O)C(F)(F)F | 2.118
CS(=O)(=O)N1CCCC(c2nc(-c3ccccc3)c[nH]2)C1 (stereo not drawn) | -20.18
COC1CN(C(=O)CC2CCCC2)CCC(=O)N(C)c2ccccc21 (stereo not drawn) | 50.44
C[C@H]1CN(CC2CCOCC2)C[C@@]12CCN(Cc1cccnc1)C2=O.O=C(O)C(F)(F)F.O=C(O)C(F)(F)F | 4.288
Cc1nccc(-c2cccc(-c3ccn(CC4CCNC4)n3)c2)n1 (stereo not drawn) | -11.22

SMILES | Percent Effect [%]
O=C(NC1CC2(CCN(CCO)CC2)Oc2ccccc21)c1csnn1 (stereo not drawn) | 10.49
CCOCC1CN(Cc2cnn(C)c2)Cc2c1cnn2CC.O=C(O)C(F)(F)F (stereo not drawn) | -24.32
Cc1cc(C2CCCN2Cc2cccc(C(=O)Nc3nccs3)c2)no1 (stereo not drawn) | -4.082
CCOC1COC2(CCN(Cc3cccc(C#N)c3)CC2)C1.O=C(O)C(F)(F)F (stereo not drawn) | -5.189
CCOc1ccc(Br)cc1C1CCCCN1.Cl (stereo not drawn) | 18.96
Cn1ncc2c1NC(=O)CC2c1ccc(Cl)cc1Cl (stereo not drawn) | 51.94
O=C(O)C(F)(F)F.c1cnc(N2CCC3(CCCN(Cc4ccncc4)C3)CC2)nc1 | -2.214
Cn1cc(CN2CCC3(CCCN3Cc3cccnc3)CC2)cn1.O=C(O)C(F)(F)F.O=C(O)C(F)(F)F.O=C(O)C(F)(F)F | -39.86
CC(C)Cc1cc(C(=O)NC(C)(C)CN2CCCCCC2)on1 | 72.52
CCC1COCCN1C(=O)NCc1nccn1Cc1ccccc1 (stereo not drawn) | -21.62
COc1ccnc(N2Cc3cnc(C(C)(C)C)nc3C2)n1 | 14.25
CN(C)C(=O)c1cn[nH]c1C1CCCN1Cc1nccn1C.O=CO (stereo not drawn) | -23.16
CNC(=O)CN1CCOCC12CCN(Cc1ccncc1)CC2.O=C(O)C(F)(F)F.O=C(O)C(F)(F)F | -37.23
O=C(Nc1cccnc1-n1cc(Cl)cn1)C1CCCC1 | 16.14
O=C(CCC1CCCO1)NCCCC(=O)Nc1ccc(Cl)cc1 (stereo not drawn) | 104.2
O=C(O)C(F)(F)F.O=C(c1ccncn1)N1CCC[C@]2(C[C@H](Oc3ncccc3F)CO2)C1 | -22.98
Cc1cnn(CC(C)NCc2csc(-c3cccs3)n2)c1 (stereo not drawn) | 37.01
Cl.FC(F)CNc1cnc(C2CCCN2)cn1 (stereo not drawn) | -21.09
CCOCCNc1nc(-c2ccncc2)nc2c1CCNCC2 | -10.32
NC(=O)C1Cn2ccnc2C2(CCN(C(=O)NC3CCCC3)CC2)O1.O=C(O)C(F)(F)F (stereo not drawn) | 2.522
COc1ccc2c(c1)CN(C)C(=O)CCN2CC(O)C(F)(F)F (stereo not drawn) | 35.74
Cl.c1cc(CNCc2cccc3c2OCCCO3)cc(Cn2cncn2)c1 | -3.738

SMILES | Percent Effect [%]
O=C(NCCCNc1ccc(C(F)(F)F)cn1)c1ccccc1 | 26.28
CN1CCc2nc(C3CCN(C(=O)CCC4CCCC4)CC3)ncc2C1 | 104.5
CC(C)Cn1c(=O)nc2n1C(=O)N(c1ccc(F)cc1)C2 | 4.992
CC(=O)N1CCC(c2nc3ccc(NC4CCC4)cn3n2)CC1.O=C(O)C(F)(F)F | 21.7
CNC(=O)C1Cn2ccnc2C2(CCN(Cc3cccs3)CC2)O1.O=C(O)C(F)(F)F.O=C(O)C(F)(F)F (stereo not drawn) | -16.91
COc1ccccc1OCCC(=O)N1CCCCC1c1nccs1 (stereo not drawn) | -0.6566
Cc1ccc(CN2CCOCC3(CCN(Cc4cccs4)C3)C2)o1.O=C(O)C(F)(F)F.O=C(O)C(F)(F)F (stereo not drawn) | -11.36
Cc1ccc(N2CCO[C@H]3CN(Cc4cnn(C)c4)C[C@H]32)nn1.O=C(O)C(F)(F)F.O=C(O)C(F)(F)F | 3.052
COc1ccccc1[C@@H]1CN(Cc2cc(C(C)(C)C)[nH]n2)C[C@H]1C(=O)O | 79.87
O=C(O)CCCC(=O)N1CCC(c2noc3cc(F)ccc23)CC1 | 20.09
COc1cccc(Nc2nc(C3CCNCC3)c3sc(C)c(C)n23)c1.Cl | 44.92
CN1CC(=O)N(c2ccsc2)CC12CCN(C(=O)Nc1ccccc1)C2.O=C(O)C(F)(F)F (stereo not drawn) | -18.81
COCC(=O)N1CCC(C)(c2cc(O)[nH]n2)CC1 | 53.15
CCn1c(CN(C)Cc2csc(C)n2)nc2cc(F)ccc21 | 69.38
Cc1cc(NCc2ccc(C#N)cc2)n2nc(C)cc2n1 | -9.847
O=C(NCc1ccco1)c1cc(N2CC[C@@H](O)C2)ccn1 | 1.104
Br.Cc1ccc(N(CC(=O)c2ccc(Br)cc2)C2=NCCCCC2)cc1 | 103.6
CCOc1ccc2c(c1)CN(Cc1nc3c(cnn3C)c(=O)[nH]1)CC2 | -1.196
Cc1ccc(CN2CCC3(CC2)CCN(C(=O)c2cccnc2)C3)o1.O=C(O)C(F)(F)F | 41.04
Cc1nc(CN2CCc3nc(NC(C)C)nc(C)c3C2)cs1 | 99.63
O=C(c1ccco1)N1C(CO)[C@]2(O)CC[C@H]1CC2 (stereo partly drawn) | 34.52
CCCn1cc(NC(=O)c2cccc(CN3CC=CC3)c2)nn1 | -7.923

SMILES | Percent Effect [%]
O=C(N[C@H]1CCCC[C@@H]1O)c1ccc(-c2nc3ccccc3[nH]2)cc1 | 47.47
CCc1ccc(CN2CCCCC2c2n[nH]cc2-c2cc(C)no2)cc1.Cl (stereo not drawn) | 16.34
CSc1ccc(C(=O)N2CC(=O)N(CC3CC3)CC(O)C2)cc1 (stereo not drawn) | 13.44
CCn1nc(CC(C)C)cc1C(=O)NCCCOC | 92.73
O=C(O)C(F)(F)F.O=C(c1ccsc1)N1CCO[C@@H]2CN(Cc3nccs3)C[C@@H]2C1 | 10.37
CN1C(=O)CC(N(C)Cc2nc3ccccc3c(=O)[nH]2)C1=O (stereo not drawn) | 15.14
O=C(C1CCC1)N1C[C@@H]2CCN(c3cccnc3)C[C@@H]2C1.O=C(O)C(F)(F)F | -23.64
Fc1cnc(N2CCO[C@H]3[C@H](OCCN4CCCC4)CC[C@@H]32)nc1.O=C(O)C(F)(F)F | -1.217
C1CC(CN2C[C@H]3CC[C@@H]2CN(Cc2nnc(C4CC4)o2)C3)C1 | 16.6
O=C(O)C(F)(F)F.O=C(O)C(F)(F)F.O=C(O)C(F)(F)F.O=C1C[C@H]2[C@@H](CCN2Cc2ccccn2)N1Cc1cccnc1 | -6.498
CCc1cn[nH]c1C1CCN(c2cc(C)c3cc(OC)ccc3n2)CC1 | 2.652
CCc1nc(NCc2ccccn2)c2c(n1)c(C)nn2C | -15.98
CS(=O)(=O)CC(=O)N1C[C@@H]2CN(Cc3ccoc3)CCO[C@@H]2C1 | -0.05269
Cc1cc(NC(=O)c2nc(N3CCCC3)ncc2Cl)nc(C(C)C)n1 | 105.6
CC(C)CCc1nc(CNCC2CCCN2c2cccnn2)cs1 (stereo not drawn) | 75.49
O=C(NCCCNc1ccc(C(F)(F)F)cn1)c1ccc(F)cc1 | 26.36
Cc1noc(NC(=O)CCNC(=O)c2ccc(Br)cc2)n1 | -35.97
CCOC(=O)C1CCN(C(=O)c2cc(Br)ccc2-n2cnnn2)CC1 | 2.973
CC(Cn1cccn1)NCc1nc(-c2cccs2)no1 (stereo not drawn) | 22.29
O=C(c1ncccn1)N1C[C@@H]2COC[C@]2(COc2cccnc2)C1 | 26.01
CCCOc1ccccc1CN[C@@H]1CCC[C@H]1Cc1cc(C)no1.O=C(O)CC(O)(CC(=O)O)C(=O)O | -26.27
Fc1cccc(Cl)c1CNCc1ccccn1 | 50.99
